# Laboratory results reported in PubChem BioAssay (NCATS).
# Inconclusive results are not listed. A call without a number means that no potency is given here. Activity calls are given as the source filed them. Calls follow the shape of the dose curve; as a rule, active = well fitted cell-killing curve with a large enough effect; inconclusive = small, poorly fitted or top-dose-only effect, or effect the other way; inactive = no such curve, though single readings can be large or run the other way.
# Assays:
# [1] = Quantitative High-Throughput drug screen in 47 multiple myeloma cell lines against the NCATS MIPE library collection: Delta47_JCRB cell viability assay (AID 1918925; also: nearly all actives have a fitted effect of over 45% in size)
# Summary of the method: (§1)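 Relative luminescence from CellTiter-Glo served as the viability signal, referenced to DMSO-treated (100%) and cell-free medium (0%) controls. Treatment lasted 48 hours at 37C with 500 cells per well.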
# [2] = Quantitative High-Throughput drug screen in 47 multiple myeloma cell lines against the NCATS MIPE library collection: AMO1_DSMZ cell viability assay (AID 1918927; also: nearly all actives have a fitted effect of over 30% in size)
# Summary of the method: as §1
# [3] = Quantitative High-Throughput drug screen in 47 multiple myeloma cell lines against the NCATS MIPE library collection: ARP1_JJKsccF8 cell viability assay (AID 1918928; also: nearly all actives have a fitted effect of over 40% in size)
# Summary of the method: (§2)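 Viability screen: myeloma cells (500/well) incubated 48 h at 37 °C, humidified 5% CO2, with pinned library compounds; CellTiter-Glo added, luminescence read; DMSO wells set 100%, medium-only wells 0%.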
# [4] = Quantitative High-Throughput drug screen in 47 multiple myeloma cell lines against the NCATS MIPE library collection: Karpas620_DSMZ cell viability assay (AID 1918959); also: nearly all actives have a fitted effect of over 30% in size
# Summary of the method: (§3)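 Myeloma cells (500 per well) were exposed to MIPE 4.0 compounds by pin transfer and incubated 48 hours at 37C, 5% CO2. Viability was read as ATP by CellTiter-Glo luminescence, normalised to DMSO (100%) and media-only (0%) wells.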
# [5] = Quantitative High-Throughput drug screen in 47 multiple myeloma cell lines against the NCATS MIPE library collection: KMM1_JCRB cell viability assay (AID 1918960); also: nearly all actives have a fitted effect of over 30% in size
# Summary of the method: as §2
# [6] = Quantitative High-Throughput drug screen in 47 multiple myeloma cell lines against the NCATS MIPE library collection: Karpas417_ECACC cell viability assay (AID 1918961); details: Karpas417 myeloma viability, CellTiter-Glo ATP luminescence, 48 h; viability (% of DMSO): at 45.8 µM (top of the series)
# Summary of the method: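 CellTiter-Glo ATP luminescence gave viability after 48 h compound treatment at 37C of 500 multiple myeloma cells per well. Normalisation used DMSO-only wells as 100% and media-only wells as 0% viability; primary qHTS of approved and investigational drugs.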
# [7] = Quantitative High-Throughput drug screen in 47 multiple myeloma cell lines against the NCATS MIPE library collection: EJM_DSMZ cell viability assay (AID 1918926; also: nearly all actives have a fitted effect of over 30% in size)
# Summary of the method: as §1
# [8] = Quantitative High-Throughput drug screen in 47 multiple myeloma cell lines against the NCATS MIPE library collection: FR4_PLB cell viability assay (AID 1918924; also: nearly all actives have a fitted effect of over 35% in size)
# Summary of the method: as §3
# [9] = Quantitative High-Throughput drug screen in 47 multiple myeloma cell lines against the NCATS MIPE library collection: ARD_JJKsccE7 cell viability assay (AID 1918929)
# Summary of the method: as §1
# Potency is read from the fitted curve at half-maximal effect.
smiles,measurement,setting,value
CCOC(=O)[C@H](CCc1ccccc1)N[C@H]1CS[C@H](c2cccs2)CN(CC(=O)O)C1=O,Potency,[1],2.96 µM (active)
same,Potency,[2],1.32 µM (active)
same,Potency,[3],11.8 µM (active)
same,Potency,[4],4.69 µM (active)
same,Potency,[5],1.05 µM (active)
same,Potency,[6],0.264 µM (active)
O=NN(CCCl)C(=O)NC1CCCCC1,Potency,[7],inactive
same,Potency,[3],inactive
same,Potency,[4],inactive
O=C(O)c1ccc(-n2nc(-c3ccccc3O)nc2-c2ccccc2O)cc1,Potency,[8],23.5 µM (active)
same,Potency,[6],inactive
COCCCOc1cc(C[C@@H](C[C@H](N)[C@@H](O)C[C@H](C(=O)NCC(C)(C)C(N)=O)C(C)C)C(C)C)ccc1OC,Potency,[2],inactive
same,Potency,[3],inactive
same,Potency,[4],inactive
O=C(N[C@H](CO)[C@H](O)c1ccc([N+](=O)[O-])cc1)C(Cl)Cl,Potency,[1],inactive
same,Potency,[7],inactive
same,Potency,[3],inactive
same,Potency,[4],inactive
same,Potency,[5],inactive
C[C@@H]1CN(c2c(F)c(N)c3c(=O)c(C(=O)O)cn(C4CC4)c3c2F)C[C@H](C)N1,Potency,[2],inactive
same,Potency,[4],inactive
same,Potency,[5],inactive
N[C@@H](C(=O)N[C@@H]1C(=O)N2C(C(=O)O)=C(Cl)CS[C@H]12)c1ccccc1,Potency,[1],inactive
same,Potency,[3],inactive
same,Potency,[9],inactive
same,Potency,[5],inactive
CCn1cc(C(=O)O)c(=O)c2cc(F)c(N3CCN(C)CC3)cc21,Potency,[8],inactive
same,Potency,[4],inactive
same,Potency,[6],inactive
O=C(O)c1cccnc1,Potency,[8],inactive
same,Potency,[4],inactive
same,Potency,[5],inactive
same,Potency,[6],inactive
CCCCCCNC(=O)n1cc(F)c(=O)[nH]c1=O,Potency,[7],inactive
same,Potency,[3],8.33 µM (active)
same,Potency,[4],inactive
CNNCc1ccc(C(=O)NC(C)C)cc1,Potency,[7],inactive
same,Potency,[2],inactive
same,Potency,[4],inactive
same,Potency,[5],2.96 µM (active)
CC1CC2C3CCC4=CC(=O)C=C[C@]4(C)[C@@]3(F)[C@@H](O)C[C@]2(C)[C@@]1(O)C(=O)CO (stereo partly drawn),Potency,[2],0.833 µM (active)
Cc1oc(=O)oc1CN1CCN(c2cc3c(cc2F)c(=O)c(C(=O)O)c2n3C(C)S2)CC1 (stereo not drawn),Potency,[1],inactive
same,Potency,[2],inactive
same,Potency,[3],14.8 µM (active)
same,Potency,[4],inactive
same,Potency,[5],inactive
NC(N)=NC(N)=NCCc1ccccc1,Potency,[1],9.35 µM (active)
same,Potency,[7],4.69 µM (active)
same,Potency,[3],14.8 µM (active)
CCC(=O)O[C@]1(C(=O)CCl)[C@@H](C)C[C@H]2[C@@H]3CCC4=CC(=O)C=C[C@]4(C)[C@@]3(F)[C@@H](O)C[C@@]21C,Potency,[7],inactive
CC(C)OC(=O)OCOP(=O)(CO[C@H](C)Cn1cnc2c(N)ncnc21)OCOC(=O)OC(C)C,Potency,[8],inactive
same,Potency,[5],20.9 µM (active)
CCC(C)(C)c1ccc(CC(C)CN2C[C@@H](C)O[C@@H](C)C2)cc1 (stereo partly drawn),Potency,[4],inactive
same,Potency,[5],inactive
same,Potency,[6],inactive
COc1ccc(C(=O)CC(=O)c2ccc(C(C)(C)C)cc2)cc1,Potency,[7],1.48 µM (active)
same,Potency,[3],10.5 µM (active)
same,Potency,[4],4.18 µM (active)
same,Potency,[5],7.43 µM (active)
CC(C)C1CCC(C(=O)N[C@H](Cc2ccccc2)C(=O)O)CC1 (stereo partly drawn),Potency,[1],inactive
same,Potency,[7],inactive
same,Potency,[3],inactive
same,Potency,[4],inactive
O[C@@H](CNC[C@H](O)[C@H]1CCc2cc(F)ccc2O1)[C@@H]1CCc2cc(F)ccc2O1,Potency,[1],18.7 µM (active)
same,Potency,[3],14.8 µM (active)
same,Potency,[4],20.9 µM (active)
same,Potency,[5],16.6 µM (active)
CC(=O)[C@H]1CC[C@H]2[C@@H]3CCC4=CC(=O)CC[C@]4(C)[C@H]3CC[C@]12C,Potency,[1],inactive
same,Potency,[5],inactive
Nc1nc(N)c2nc(CNc3ccc(C(=O)NC(CCC(=O)O)C(=O)O)cc3)cnc2n1 (stereo not drawn),Potency,[1],inactive
same,Potency,[3],0.0372 µM (active)
same,Potency,[9],0.0118 µM (active)
same,Potency,[4],inactive
COc1cc2c(Nc3ccc(Br)cc3F)ncnc2cc1OCC1CCN(C)CC1,Potency,[7],23.5 µM (active)
same,Potency,[4],inactive
same,Potency,[5],inactive
same,Potency,[6],inactive
CCn1cc(C(=O)O)c(=O)c2cc(F)c(N3CCNCC3)nc21,Potency,[7],inactive
same,Potency,[4],inactive
same,Potency,[5],inactive
CCCCOc1ccc(CC(=O)NO)cc1,Potency,[7],5.26 µM (active)
same,Potency,[3],13.2 µM (active)
same,Potency,[4],18.7 µM (active)
